Experimental data from the supplement of paper PMC10849652.
About 8,800 targets were measured; listed, in parts, are those with a hit and a random draw of the rest. About 0.5% of all pairs of compound and target were hits.

Assays:
Assay in all cases: log2 fold change, soluble protein after heating vs DMSO (PISA); higher = thermal stabilisation; K562 lysate, 10 uM; active = over 0.2 and 3.5 SD of the protein, either way, in both replicates (recomputed)
[1] = compound: C#Cc1cccc(Nc2ncnc3cc(OCCOC)c(OCCOC)cc23)c1 [erlotinib]
Summary of the method: (§1)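 Pellets of K562 cells were dounce-homogenised in PBS pH 7.4 with 1 mM MgCl2, and the crude extract was held at 1 mg/mL protein for a 30 min treatment with 10 μM compound. Aliquots were heated for 3 min over 48°C-58°C and pooled before NP-40 was added to 0.5% at 4°C. The supernatant from 21,000xg for 90 min was quantified by TMTpro 16plex LC-MS/MS with channel sums equalised. Values are reported from duplicates as log-two fold change in thermal stability relative to solvent controls.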

[2] = compound: C/C(=N\NC(=O)C1=CC(=CC=C1)S(=O)(=O)N2CCOCC2)/C3=C(C=CC(=C3)Cl)O
Summary of the method: as §1

[3] = compound: C1=CC(=CC=C1C2=NC3=C(N2)C=C(C=C3)C(=O)N)OC4=CC=C(C=C4)Cl
Summary of the method: as §1

[4] = compound: C1=CC2=C(C=CC(=C2)/C=C\3/C(=O)NC(=NCC4=CC=CS4)S3)N=C1
Summary of the method: as §1

[5] = compound: C1=CC2=NC=CN=C2C=C1/C=C/3\C(=O)NC(=O)S3
Summary of the method: as §1

[6] = compound: C1=CC=C(C=C1)C2=NC(=C(N2)C3=CC=NC=C3)C4=CC(=C(C=C4)Cl)O
Summary of the method: as §1

[7] = compound: C1=CC=C2C(=C1)C3=NNC4=CC=CC(=C43)C2=O
Summary of the method: as §1

[8] = compound: C1CCN(C1)C(=O)NC2=CC=CC(=C2)NC3=NC=C(C(=N3)NCCC4=CN=CN4)Br
Summary of the method: as §1

[9] = compound: C1CN(CCC1(CC2=CC=C(C=C2)Cl)N)C3=NC=NC4=C3C=CN4
Summary of the method: as §1

[10] = compound: C1COCCN1CCN2C3=CC=CC=C3N=C2NC(=O)C4=CC(=CC=C4)[N+](=O)[O-] [IRAK-1-4 Inhibitor I]
Summary of the method: as §1

[11] = compound: C=CC(=O)N1CCC[C@@H](n2nc(-c3ccc(Oc4ccccc4)cc3)c3c(N)ncnc32)C1 [ibrutinib]
Summary of the method: as §1

[12] = compound: CC(=O)c1cnc2ccc(-c3cc(Cl)c(O)c(Cl)c3)nc2c1N[C@H]1CC[C@H](CN(C)C)CC1
Summary of the method: as §1

[13] = compound: CC(C)(C)Cn1c(N)nc2ccc(-c3[nH]c(C(C)(C)C)nc3-c3ccc(F)cc3)nc21 [ralimetinib]
Summary of the method: as §1

[14] = compound: CC(C)(O)CC(=O)NCCn1ccc2ncnc(Nc3ccc(Oc4cccc(C(F)(F)F)c4)c(Cl)c3)c21
Summary of the method: as §1

[15] = compound: CC(C)C1=C2N=C(C=C(N2N=C1)NCC3=CC=CC=C3)NCCCCCCN
Summary of the method: as §1

[16] = compound: CC1=C(C(CC(=O)N1)C2=CC=C(C=C2)C(F)(F)F)C(=O)NC3=C(C=C4C(=C3)C=NN4)F
Summary of the method: as §1

[17] = compound: CC1=C(C2=C(C=C1)C(=O)C3=CC=CC=C3N2CCCN)C
Summary of the method: as §1

[18] = compound: CC1=C(C=C(C=C1)NC(=O)C2=CC(=CC=C2)C(C)(C)C#N)NC3=CC4=C(C=C3)N=CN(C4=O)C
Summary of the method: as §1

[19] = compound: CC1=C(C=C(C=C1)NC(=O)C2=CC(=CC=C2)N(C)C)NC(=O)C3=CC=C(C=C3)O
Summary of the method: as §1

[20] = compound: CC1=CC=C(C=C1)SC2=C3C=C(SC3=CN=C2)C(=O)N
Summary of the method: as §1

Measured: log2 fold change

PRPF6 (UniProt O94906)
inactive: [1] 0.018 | [2] 0.038 | [3] -0.003 | [4] -0.035 | [5] 0.001 | [6] 0.037 | [7] -0.018 | [8] -0.056 | [9] -0.032 | [10] -0.046 | [11] 0 | [12] 0 | [13] 0.038 | [14] 0.022 | [15] 0.005 | [16] -0.008 | [17] 0.001 | [18] -0.022 | [19] 0.053 | [20] 0.007

PIP4K2A (UniProt P48426)
UniProt P48426, sequence (P48426 whole entry, looked up): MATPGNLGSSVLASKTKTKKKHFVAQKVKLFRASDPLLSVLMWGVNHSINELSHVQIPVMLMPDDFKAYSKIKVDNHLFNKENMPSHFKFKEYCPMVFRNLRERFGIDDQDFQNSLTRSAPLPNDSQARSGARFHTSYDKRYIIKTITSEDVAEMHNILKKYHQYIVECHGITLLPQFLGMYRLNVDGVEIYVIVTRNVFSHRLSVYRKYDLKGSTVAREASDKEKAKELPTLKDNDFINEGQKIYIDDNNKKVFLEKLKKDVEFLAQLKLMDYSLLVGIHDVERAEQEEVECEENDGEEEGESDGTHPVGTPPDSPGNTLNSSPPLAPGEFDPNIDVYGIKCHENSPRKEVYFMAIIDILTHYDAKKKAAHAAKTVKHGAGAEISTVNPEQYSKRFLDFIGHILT
inactive: [1] -0.04 | [3] 0.032 | [4] 0.001 | [5] 0.225 | [6] 0.135 | [7] 0.105 | [8] 0.103 | [9] -0.006 | [10] -0.007 | [11] -0.052 | [12] 0.086 | [13] 0.032 | [14] -0.053 | [15] -0.043 | [16] -0.017 | [17] -0.019 | [18] -0.002 | [19] -0.028 | [20] -0.026
active: [2] -0.239

PDXK (UniProt O00764)
UniProt O00764, sequence (O00764 whole entry, looked up): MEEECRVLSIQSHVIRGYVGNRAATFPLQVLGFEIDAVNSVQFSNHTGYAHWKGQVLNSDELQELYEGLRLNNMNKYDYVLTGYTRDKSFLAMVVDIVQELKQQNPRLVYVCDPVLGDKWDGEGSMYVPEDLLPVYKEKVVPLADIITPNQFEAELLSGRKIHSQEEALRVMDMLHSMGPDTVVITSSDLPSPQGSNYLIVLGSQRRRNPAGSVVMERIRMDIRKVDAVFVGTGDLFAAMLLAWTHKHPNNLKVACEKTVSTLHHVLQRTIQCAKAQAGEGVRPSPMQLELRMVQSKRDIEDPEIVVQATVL
inactive: [1] -0.003 | [2] 0.02 | [3] 0.103 | [4] -0.019 | [5] -0.02 | [6] -0.008 | [7] 0.021 | [8] 0.037 | [9] -0.012 | [10] 0.018 | [11] 0.007 | [12] 0.014 | [13] 0.01 | [14] -0.006 | [15] -0.009 | [16] 0.017 | [17] -0.058 | [18] 0.016 | [19] -0.029 | [20] -0.001

PGPEP1 (UniProt Q9NXJ5)
UniProt Q9NXJ5, sequence (Q9NXJ5 whole entry, looked up): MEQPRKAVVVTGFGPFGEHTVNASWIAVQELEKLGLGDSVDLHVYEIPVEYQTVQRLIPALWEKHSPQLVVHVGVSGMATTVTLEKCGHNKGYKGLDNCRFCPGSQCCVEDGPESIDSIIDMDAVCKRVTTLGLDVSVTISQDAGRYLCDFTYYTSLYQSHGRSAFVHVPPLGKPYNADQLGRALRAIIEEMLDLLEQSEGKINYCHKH
inactive: [1] -0.003 | [2] 0.102 | [3] -0.053 | [4] -0.046 | [5] 0.013 | [6] 0.014 | [7] -0.018 | [8] -0.059 | [9] 0.001 | [10] -0.003 | [11] -0.051 | [12] 0.02 | [13] -0.013 | [14] 0.013 | [15] 0.043 | [16] -0.078 | [17] 0.015 | [18] 0.123 | [19] -0.034 | [20] -0.053

PSMB9 (UniProt P28065)
inactive: [1] 0.02 | [2] -0.112 | [3] 0.008 | [4] -0.062 | [5] -0.08 | [6] -0.061 | [7] 0.033 | [8] -0.084 | [9] 0.084 | [10] -0.048 | [11] -0.073 | [12] -0.196 | [13] 0.052 | [14] -0.01 | [15] 0.011 | [16] 0.003 | [17] -0.047 | [18] 0.096 | [19] -0.027 | [20] -0.178

PDPK1 (UniProt O15530)
inactive: [1] -0.066 | [2] -0.007 | [3] -0.081 | [4] -0.047 | [5] -0.055 | [6] 0.005 | [7] 0.298 | [9] 0.019 | [10] 0.018 | [11] 0.026 | [12] 0.236 | [13] 0.067 | [14] -0.075 | [15] 0.021 | [16] 0.163 | [17] -0.034 | [18] -0.056 | [19] -0.006 | [20] -0.021
active: [8] 0.552

PPME1 isoform 4 (UniProt Q9Y570)
UniProt Q9Y570, sequence (Q9Y570 whole entry, looked up): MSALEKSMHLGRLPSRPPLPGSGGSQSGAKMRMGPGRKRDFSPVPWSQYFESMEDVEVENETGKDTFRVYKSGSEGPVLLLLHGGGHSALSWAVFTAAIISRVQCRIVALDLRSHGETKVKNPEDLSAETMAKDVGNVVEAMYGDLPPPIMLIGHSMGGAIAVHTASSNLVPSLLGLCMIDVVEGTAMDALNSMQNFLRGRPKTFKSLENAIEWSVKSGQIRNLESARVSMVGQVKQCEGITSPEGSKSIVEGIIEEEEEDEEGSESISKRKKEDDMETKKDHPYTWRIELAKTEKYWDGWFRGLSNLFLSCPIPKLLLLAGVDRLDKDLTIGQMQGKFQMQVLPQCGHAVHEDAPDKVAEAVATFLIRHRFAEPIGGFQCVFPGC
inactive: [1] -0.002 | [2] -0.006 | [3] 0.023 | [4] -0.005 | [5] -0.035 | [6] 0.017 | [7] 0.065 | [8] 0.013 | [9] 0.01 | [10] -0.006 | [11] 0.042 | [12] 0.009 | [13] 0.008 | [14] 0.018 | [15] -0.001 | [16] -0.021 | [17] -0.004 | [18] -0.011 | [19] -0.023 | [20] 0.012

PKN1 isoform 2 (UniProt Q16512)
UniProt Q16512, sequence (Q16512 whole entry, looked up): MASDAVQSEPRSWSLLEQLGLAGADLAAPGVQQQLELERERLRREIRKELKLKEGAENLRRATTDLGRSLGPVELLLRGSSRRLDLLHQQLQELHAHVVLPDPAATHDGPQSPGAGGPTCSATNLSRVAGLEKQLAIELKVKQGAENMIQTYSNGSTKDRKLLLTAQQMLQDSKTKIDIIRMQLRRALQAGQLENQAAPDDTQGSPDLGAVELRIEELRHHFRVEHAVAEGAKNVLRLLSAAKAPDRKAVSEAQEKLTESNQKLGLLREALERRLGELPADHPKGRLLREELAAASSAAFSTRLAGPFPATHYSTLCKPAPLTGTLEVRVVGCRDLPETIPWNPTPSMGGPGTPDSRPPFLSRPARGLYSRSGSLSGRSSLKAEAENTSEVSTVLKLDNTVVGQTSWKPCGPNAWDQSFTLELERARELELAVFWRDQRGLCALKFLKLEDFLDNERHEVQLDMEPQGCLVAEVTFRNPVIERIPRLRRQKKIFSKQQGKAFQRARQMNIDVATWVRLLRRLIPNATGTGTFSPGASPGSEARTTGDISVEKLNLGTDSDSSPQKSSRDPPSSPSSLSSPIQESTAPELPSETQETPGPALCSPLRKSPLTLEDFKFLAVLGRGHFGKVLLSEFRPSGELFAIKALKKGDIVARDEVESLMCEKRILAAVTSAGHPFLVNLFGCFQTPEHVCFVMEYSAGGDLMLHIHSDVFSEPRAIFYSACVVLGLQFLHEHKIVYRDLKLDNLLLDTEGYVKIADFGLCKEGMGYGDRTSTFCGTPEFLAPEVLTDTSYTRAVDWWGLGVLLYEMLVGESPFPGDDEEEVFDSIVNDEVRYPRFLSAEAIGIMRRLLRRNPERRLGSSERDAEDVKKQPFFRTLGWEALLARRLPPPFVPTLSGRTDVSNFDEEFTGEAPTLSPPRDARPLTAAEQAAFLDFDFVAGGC
inactive: [1] -0.014 | [2] 0.007 | [3] 0.018 | [4] -0.048 | [5] -0.042 | [6] -0.004 | [7] -0.175 | [8] -0.191 | [9] -0.203 | [10] -0.174 | [11] 0.011 | [12] -0.107 | [13] -0.001 | [14] 0.008 | [15] 0.006 | [16] 0.091 | [17] 0.021 | [18] 0.048 | [19] 0.035 | [20] 0.05

PWP2 (UniProt Q15269)
inactive: [1] 0.051 | [2] -0.076 | [3] -0.036 | [4] 0.02 | [5] 0.015 | [6] -0.012 | [7] -0.013 | [8] 0.018 | [9] 0.04 | [10] -0.027 | [11] 0.003 | [12] -0.021 | [13] 0.048 | [14] 0.027 | [15] 0.009 | [16] 0.037 | [17] -0.014 | [18] -0.035 | [19] 0.018 | [20] 0.015

PELO (UniProt Q9BRX2)
UniProt Q9BRX2, sequence (Q9BRX2 whole entry, looked up): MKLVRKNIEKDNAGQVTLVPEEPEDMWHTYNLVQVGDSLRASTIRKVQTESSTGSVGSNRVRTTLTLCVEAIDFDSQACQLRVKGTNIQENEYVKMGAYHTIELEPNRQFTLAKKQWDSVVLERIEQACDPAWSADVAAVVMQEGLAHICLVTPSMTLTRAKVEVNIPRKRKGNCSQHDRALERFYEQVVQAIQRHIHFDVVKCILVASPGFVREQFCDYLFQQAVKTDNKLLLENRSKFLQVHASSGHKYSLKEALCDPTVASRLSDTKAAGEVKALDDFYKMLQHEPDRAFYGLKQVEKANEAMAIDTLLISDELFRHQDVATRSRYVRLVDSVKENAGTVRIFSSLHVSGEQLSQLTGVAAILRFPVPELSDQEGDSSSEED
inactive: [1] 0 | [2] -0.047 | [3] -0.058 | [4] -0.014 | [5] -0.002 | [6] 0 | [7] -0.038 | [8] -0.021 | [9] -0.049 | [10] 0 | [11] 0.034 | [12] -0.004 | [13] 0.04 | [14] -0.035 | [15] 0.005 | [16] -0.02 | [17] -0.012 | [18] -0.005 | [19] 0.001 | [20] 0.002

PHKG2 (UniProt P15735)
UniProt P15735, sequence (P15735 whole entry, looked up): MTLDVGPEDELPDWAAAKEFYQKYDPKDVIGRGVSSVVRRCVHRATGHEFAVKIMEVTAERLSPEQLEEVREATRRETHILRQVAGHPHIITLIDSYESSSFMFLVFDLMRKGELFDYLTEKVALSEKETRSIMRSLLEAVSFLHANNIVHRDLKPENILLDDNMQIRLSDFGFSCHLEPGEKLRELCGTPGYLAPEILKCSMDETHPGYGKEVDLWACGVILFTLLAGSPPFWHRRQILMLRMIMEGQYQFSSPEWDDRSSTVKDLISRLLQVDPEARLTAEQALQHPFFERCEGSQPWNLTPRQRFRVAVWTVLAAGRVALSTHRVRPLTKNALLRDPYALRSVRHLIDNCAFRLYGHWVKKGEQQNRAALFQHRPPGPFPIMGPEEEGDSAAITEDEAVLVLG
inactive: [1] -0.106 | [2] 0.062 | [3] 0.04 | [4] 0.075 | [5] 0.104 | [6] 0.022 | [7] 0.231 | [8] 0.045 | [9] -0.011 | [10] 0.036 | [11] -0.099 | [12] 0.168 | [13] 0.003 | [14] -0.011 | [15] 0.03 | [16] -0.029 | [17] -0.018 | [18] -0.018 | [19] -0.004 | [20] -0.027

PDIA4 (UniProt P13667)
UniProt P13667, sequence (P13667 whole entry, looked up): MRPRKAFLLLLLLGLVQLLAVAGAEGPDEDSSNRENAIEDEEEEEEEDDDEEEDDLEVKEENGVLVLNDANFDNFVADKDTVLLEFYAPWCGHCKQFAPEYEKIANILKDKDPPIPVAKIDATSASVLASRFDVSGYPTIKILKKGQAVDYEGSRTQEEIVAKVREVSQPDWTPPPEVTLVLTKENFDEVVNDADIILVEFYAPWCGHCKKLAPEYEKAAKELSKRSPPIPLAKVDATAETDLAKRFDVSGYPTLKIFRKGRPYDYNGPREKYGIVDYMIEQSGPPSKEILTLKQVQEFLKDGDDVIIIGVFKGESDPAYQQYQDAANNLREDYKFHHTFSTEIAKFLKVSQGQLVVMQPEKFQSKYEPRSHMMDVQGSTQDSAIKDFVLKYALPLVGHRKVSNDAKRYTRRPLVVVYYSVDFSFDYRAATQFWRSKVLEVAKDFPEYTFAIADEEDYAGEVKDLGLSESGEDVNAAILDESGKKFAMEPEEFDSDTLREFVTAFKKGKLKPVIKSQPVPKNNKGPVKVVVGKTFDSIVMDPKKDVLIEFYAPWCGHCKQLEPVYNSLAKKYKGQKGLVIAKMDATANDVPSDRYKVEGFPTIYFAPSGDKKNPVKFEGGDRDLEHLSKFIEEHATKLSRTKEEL
inactive: [1] -0.011 | [2] 0.062 | [3] 0.005 | [4] -0.017 | [5] -0.008 | [6] 0.006 | [7] 0 | [8] 0.04 | [9] 0.007 | [10] -0.001 | [11] 0.006 | [12] -0.008 | [13] -0.016 | [14] 0.011 | [15] 0.001 | [16] -0.01 | [17] 0.021 | [18] -0.038 | [19] 0.011 | [20] 0.007

PI4KA (UniProt P42356)
inactive: [1] 0.018 | [2] -0.014 | [3] -0.055 | [4] 0.035 | [5] 0.075 | [6] -0.028 | [7] -0.027 | [8] -0.021 | [9] 0.02 | [10] -0.003 | [11] 0.012 | [12] 0.119 | [13] 0.011 | [14] -0.073 | [15] -0.045 | [16] 0 | [17] -0.039 | [18] 0.032 | [19] 0.04 | [20] -0.002

POC5 (UniProt Q8NA72)
UniProt Q8NA72, sequence (Q8NA72 whole entry, looked up): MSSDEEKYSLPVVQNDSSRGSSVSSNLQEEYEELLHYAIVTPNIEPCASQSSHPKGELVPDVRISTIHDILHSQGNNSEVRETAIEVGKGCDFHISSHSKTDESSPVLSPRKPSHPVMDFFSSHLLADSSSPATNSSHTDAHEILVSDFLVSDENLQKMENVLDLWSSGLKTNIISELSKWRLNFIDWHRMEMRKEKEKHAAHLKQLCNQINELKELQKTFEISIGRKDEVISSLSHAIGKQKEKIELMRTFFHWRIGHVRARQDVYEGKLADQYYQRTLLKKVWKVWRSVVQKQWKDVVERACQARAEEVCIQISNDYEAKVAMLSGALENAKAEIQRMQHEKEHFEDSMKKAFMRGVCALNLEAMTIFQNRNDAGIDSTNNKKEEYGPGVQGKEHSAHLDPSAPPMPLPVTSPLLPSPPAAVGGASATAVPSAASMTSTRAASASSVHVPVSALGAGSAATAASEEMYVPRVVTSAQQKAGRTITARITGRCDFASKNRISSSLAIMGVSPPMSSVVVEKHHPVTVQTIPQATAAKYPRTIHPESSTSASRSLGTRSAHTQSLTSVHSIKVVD
inactive: [1] -0.022 | [2] -0.083 | [3] -0.01 | [4] 0.069 | [5] -0.025 | [6] 0.039 | [7] -0.144 | [8] 0.045 | [9] 0.043 | [10] 0.069 | [11] 0.013 | [12] -0.063 | [13] 0.062 | [14] -0.029 | [15] 0.101 | [16] 0.015 | [17] 0.026 | [18] -0.015 | [19] 0 | [20] -0.02

PHGDH (UniProt O43175)
UniProt O43175, sequence (O43175 whole entry, looked up): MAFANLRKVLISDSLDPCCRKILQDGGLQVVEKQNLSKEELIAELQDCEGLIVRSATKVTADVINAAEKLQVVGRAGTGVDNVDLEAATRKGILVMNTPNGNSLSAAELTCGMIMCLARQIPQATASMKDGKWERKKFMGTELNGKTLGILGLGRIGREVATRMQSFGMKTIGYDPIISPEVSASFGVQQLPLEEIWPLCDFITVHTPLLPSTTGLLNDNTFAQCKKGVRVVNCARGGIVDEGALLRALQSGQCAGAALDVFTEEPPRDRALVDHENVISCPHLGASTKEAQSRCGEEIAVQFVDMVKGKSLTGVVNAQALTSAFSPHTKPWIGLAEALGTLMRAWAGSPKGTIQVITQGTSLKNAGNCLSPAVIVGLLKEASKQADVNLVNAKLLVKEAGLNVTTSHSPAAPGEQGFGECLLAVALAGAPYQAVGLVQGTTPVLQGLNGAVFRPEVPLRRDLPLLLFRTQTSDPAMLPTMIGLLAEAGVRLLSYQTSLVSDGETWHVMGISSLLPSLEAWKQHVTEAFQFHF
inactive: [1] 0.033 | [2] 0.155 | [3] 0.05 | [4] -0.222 | [5] -0.092 | [6] -0.012 | [7] 0.04 | [8] 0.045 | [9] 0.021 | [10] 0.011 | [11] 0.03 | [12] 0.021 | [13] 0.013 | [14] 0.028 | [15] 0.012 | [16] -0.003 | [17] 0.013 | [18] -0.004 | [19] -0.012 | [20] 0.029

PDCD4 (UniProt Q53EL6)
inactive: [1] 0 | [2] -0.052 | [3] -0.02 | [4] -0.003 | [5] -0.004 | [6] -0.026 | [7] 0.014 | [8] -0.011 | [9] 0.008 | [10] 0.015 | [11] -0.002 | [12] -0.002 | [13] 0.025 | [14] -0.032 | [15] 0.007 | [16] 0.025 | [17] -0.003 | [18] 0.032 | [19] 0.007 | [20] 0.011
